Laboratory results published in PubChem BioAssay AID1851 (National Center for Advancing Translational Sciences (NCATS), 2009).
Screen size: about 16,000 compounds; about 2,600 (16%) were called active. About 20% were inconclusive and are not listed. Only a sample is shown. Unmarked numbers belong to inactive results. The call rests on the fitted dose curve; in most records, active means well fitted curve in the direction sought with a large enough effect; inconclusive means small, poorly fitted or top-dose-only effect, or effect the other way; inactive means no such curve, though single readings can be large or run the other way.
On the % scale 0 is the no-effect control and ±100 the full control effect.

The compounds below were run against Cytochrome P450 2D6 (Homo sapiens) (UniProt P10635) (assay: Cytochrome panel assay with activity outcomes). Conditions: recombinant CYP, pro-luciferin dealkylation, luminescence, p450-cyp2d6; series mostly up to 57.1 µM.
Sequence of Cytochrome P450 2D6 (Homo sapiens) (P10635 whole entry, looked up): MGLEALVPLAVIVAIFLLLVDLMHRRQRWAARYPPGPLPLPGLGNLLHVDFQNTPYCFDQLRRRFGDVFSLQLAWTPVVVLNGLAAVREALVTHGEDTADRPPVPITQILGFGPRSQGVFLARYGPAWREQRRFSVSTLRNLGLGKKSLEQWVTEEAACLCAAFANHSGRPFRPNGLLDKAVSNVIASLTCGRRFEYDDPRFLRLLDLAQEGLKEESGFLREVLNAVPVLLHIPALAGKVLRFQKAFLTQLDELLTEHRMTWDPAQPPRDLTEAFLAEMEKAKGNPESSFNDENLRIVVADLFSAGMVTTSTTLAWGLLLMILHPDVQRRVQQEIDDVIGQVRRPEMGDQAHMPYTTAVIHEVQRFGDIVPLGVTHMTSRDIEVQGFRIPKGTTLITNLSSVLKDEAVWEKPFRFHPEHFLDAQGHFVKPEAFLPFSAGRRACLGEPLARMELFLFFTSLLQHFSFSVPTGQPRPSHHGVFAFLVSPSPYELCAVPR
For `N[C@H](C(=O)O)[C@@H]1[C@@H](C(=O)O)C1(F)F`, the AC50 was 100 nM (active).
In the case of `O=C(COc1ccc2ccccc2c1)NNC(=O)Cc1cccc2ccccc12`, the AC50 is reported as “inactive”.
`Cc1ccccc1C(=O)Oc1ccc(Br)cc1C(=S)N1CCCC1` was tested, and the AC50 was “inactive”.
With `c1ccc(-n2ncc3c(NCCCN4CCOCC4)ncnc32)cc1` the AC50 was “inactive”.
In the case of `CCOc1c(Cl)cc(C(=O)Nc2ccccc2-c2ccccc2)cc1Cl`, the AC50 is reported as 12.6 nM (active).
`COc1cc(OC)cc(C(=O)Nc2ccccc2C(=O)N2CCCC2)c1` was tested, and the AC50 was “inactive”.
With `NNC(=O)CCc1ccc2ccc3ccccc3c2c1` the AC50 was 1580 nM (active).
With `COCCn1c(=O)c(-c2ccccc2)nc2cnc(Oc3ccccc3)nc21` the AC50 was “inactive”.
`N#CN(CC(N)=O)c1nc(N2CCCCC2)nc(N2CCCCC2)n1` was tested, and the AC50 was 14100 nM (active).
For `CSC1=C(C#N)C(c2ccccc2Cl)C2=C(N1)c1ccccc1C2=O` (stereo unspecified), the AC50 was “inactive”.
For `C#CCCCO/N=C1/C[C@@H](O)[C@@H](O)[C@@H]2[C@H]3C(=O)N(c4ccc(F)cc4F)C(=O)[C@@H]3CC[C@@H]12`, the activity, negative = inhibition was 8.28% [at 11.4 µM].
In the case of `COc1ccc(NC(=O)c2ccc(C)cc2Cl)c([N+](=O)[O-])c1`, the AC50 is reported as 891 nM (active).
`Cc1oc(-c2ccccc2F)nc1CSCC(=O)NCc1ccc2c(c1)OCO2` was tested, and the AC50 was 2240 nM (active).
With `S=c1nc(-c2ccccc2)oc2c1CCCC2` the AC50 was “inactive”.
With `CO[C@H]1OC[C@@]2(C)[C@@H]3C4=C(CN2C(=O)OC(C)(C)C)[C@H](C)[C@H](CO)[C@H](CO)[C@H]4CC[C@H]13` the AC50 was “inactive”.
With `Cn1c(=O)c(-c2ccc(Cl)cc2)nc2cnc(Oc3cccc(Cl)c3)nc21` the AC50 was “inactive”.
`Nc1n[nH]c2ccccc12` showed an activity, negative = inhibition of -3.15% [at 11.4 µM].
`O=c1c(-c2cc(F)cc(F)c2)nc2cnc(N3CCOCC3)nc2n1C[C@H]1CCCO1` was tested, and the AC50 was “inactive”.
`Cc1cccc(NC(=O)CSc2nc(-c3ccccc3)c(C#N)c(=O)[nH]2)c1C` was tested, and the AC50 was “inactive”.
For `Cc1ccc(C2C(C=Nc3c(C)n(C)n(-c4ccccc4)c3=O)=C(c3ccccc3)Oc3ccccc32)cc1` (stereo unspecified), the AC50 was “inactive”.
`O=C(O)COc1c(Cl)cc(Cl)c2cccnc12` showed an activity, negative = inhibition of 2.9% [at 11.4 µM].
In the case of `CCCCn1c(SCC(N)=O)nc2ccc(N3CCOCC3)cc2c1=O`, the AC50 is reported as “inactive”.
`NCCSC[C@H](N)C(=O)O` showed an activity, negative = inhibition of -2.62% [at 11.4 µM].
For `Cc1ccc(C(OC(=O)c2ccco2)C(=O)NC2CCCCC2)cc1` (stereo unspecified), the AC50 was “inactive”.
Work on `O=C(O)c1cccc(OCCO)c1` yielded an activity, negative = inhibition of 5.58% [at 11.4 µM].
In the case of `Cc1cc(OC(=O)c2ccc(Cl)cc2Cl)nc(C)n1`, the AC50 is reported as “inactive”.
For `CCCCCCCCCCCC1=C(O)C(=O)C=C(O)C1=O`, the AC50 was 2000 nM (active).
`N=c1ccn2c(n1)O[C@@H]1[C@@H](O)[C@H](CO)O[C@H]12` was tested, and the AC50 was “inactive”.
For `N#CC1=C(SCC(N)=O)NC2=C(C(=O)c3ccccc32)C1c1ccc(Cl)cc1` (stereo unspecified), the AC50 was “inactive”.
`CC(C)=CCC/C(C)=C/CO/N=C1/C[C@@H](O)[C@@H](O)[C@@H]2[C@@H]3C(=O)N(C[C@@H]4CCCO4)C(=O)[C@H]3CC[C@H]12` gave an activity, negative = inhibition of -9.15% [at 11.4 µM].
With `O=C(NNc1cccc(Cl)n1)Nc1ccccc1Cl` the AC50 was “inactive”.
For `CCCn1nc2cc(C(=O)NCc3ccc(C)cc3)ccc2c1OC`, the AC50 was “inactive”.
In the case of `CCOc1ccc(N2C(=O)C3C4C=CC(CC4)C3C2=O)c([N+](=O)[O-])c1` (stereo unspecified), the AC50 is reported as 11200 nM (active).
With `CCN(CC)CCOC(=O)c1cc(Cl)c(N)cc1OC` the AC50 was 15800 nM (active).
In the case of `Cc1nc(N2CCOCC2)nc(N2CCN(c3ccccc3)CC2)c1[N+](=O)[O-]`, the AC50 is reported as “inactive”.
`COCCn1c(=O)c(-c2cc(F)cc(F)c2)nc2cncnc21` was tested, and the AC50 was “inactive”.
`Cc1noc(NS(=O)(=O)c2cccc3c(N(C)C)cccc23)c1C` was tested, and the AC50 was “inactive”.
For `Nc1cc2c(nc3c4ccccc4c(N)cc3[n+]2-c2cccc3ccccc23)c2ccccc12` (tested in a mixture with another compound), the AC50 was 1580 nM (active).
In the case of `CCOc1cc(/C=N/NC(=O)CN2CCCCC2)ccc1OCc1ccccc1`, the AC50 is reported as “inactive”.
In the case of `CNc1ccnc(-c2ccccc2CN(C)C)n1`, the AC50 is reported as 39.8 nM (active).
For `[N-]=[N+]=Nc1ccc(C(=O)CSC[C@@H](NC(=O)CC[C@@H](N)C(=O)O)C(=O)NCC(=O)O)cc1`, the AC50 was “inactive”.
In the case of `S=C(Nc1ccccc1)N1CCCCC1`, the AC50 is reported as “inactive”.
`CCOC(=O)c1c(C)c(C)n2c1NC(=O)C2` gave an activity, negative = inhibition of -4.83% [at 11.4 µM].
With `O=C(c1ccco1)N1CCC2(CCCN(c3ccccc3)C2)CC1` the AC50 was “inactive”.
`CC(=O)c1ccc(OC(=O)C2c3ccccc3Oc3ccccc32)cc1` was tested, and the AC50 was “inactive”.
For `CCc1ccc2[nH]c(O)c(N=Nc3nc(-c4ccccc4)cs3)c2c1`, the AC50 was “inactive”.
`O=C(c1cccc(F)c1)N1CCC2(CC1)CCN(c1cccc(-c3ccccc3)c1)CC2` was tested, and the AC50 was “inactive”.
With `CN(C)Cc1ccccc1-c1nccc(Nc2ccc(F)cc2)n1` the AC50 was 10000 nM (active).
With `O=C(O)c1cc(=O)c2c(OCC(O)COc3cccc4oc(C(=O)O)cc(=O)c34)cccc2o1` the AC50 was “inactive”.
For `COc1ccc2oc(C(=O)c3ccccc3)c(N)c2c1`, the AC50 was “inactive”.
With `O=C(OCc1nc2ccccc2s1)c1ccc(Br)s1` the AC50 was “inactive”.
`O=C(CSCc1cccc(Cl)c1)NCc1ccc2c(c1)OCO2` was tested, and the AC50 was 1000 nM (active).
`CCn1c(C)[n+](CCCS(=O)(=O)[O-])c2cc(Cl)c(Cl)cc21` was tested, and the AC50 was “inactive”.
With `CCOc1cccc(/C(O)=C2/C(=O)C(=O)N(Cc3ccco3)C2c2ccncc2)c1` (stereo unspecified) the AC50 was “inactive”.
In the case of `CCNC(=O)NC1(C(=O)Nc2ccc3c(c2)OCCO3)CCCCC1`, the AC50 is reported as “inactive”.
With `COC(=O)C1=C(C)C(c2ccc(OC)cc2)NC(=S)N1` (stereo unspecified) the AC50 was “inactive”.
For `COc1ccc(N2C(=O)NC3CC2(C)Oc2ccccc23)cc1OC` (stereo unspecified), the AC50 was “inactive”.
With `O=[N+]([O-])c1ccc2c(c1)Cc1cc(N=Cc3ccc4c(c3)OCO4)ccc1-2` the activity, negative = inhibition was -11.6% [at 11.4 µM].
`CC1Cc2ccccc2N1C(=O)Cn1cc([N+](=O)[O-])cn1` (stereo unspecified) was tested, and the AC50 was “inactive”.
For `Cc1ccc(-c2nc3ccccc3s2)cc1NC(=O)c1cc(-n2cnnc2)ccc1Cl`, the AC50 was “inactive”.
In the case of `C/C(CCN1CCc2nc(-c3ccccc3)c(-c3ccccc3)cc2C1)=N\OC[C@@H](O)[C@@H]1O[C@@H]2OC(C)(C)O[C@@H]2[C@H]1O`, the activity, negative = inhibition is reported as 12.8% [at 11.4 µM].
In the case of `COC(=O)c1ccccc1OCC(=O)N1CCN(c2ccc(Cl)cc2)CC1`, the AC50 is reported as “inactive”.
With `CN(CCc1ccc(Cl)c(Cl)c1)C[C@@H](O)COc1ccc(NS(C)(=O)=O)cc1` the AC50 was 25100 nM (active).
For `COc1cc2c(cc1OC)C(C(=O)Nc1ccccn1)C(c1cccnc1)N(C)C2=O` (stereo unspecified), the AC50 was “inactive”.
`CCCCCN(CCCCC)C(=O)[C@H](CCC(=O)O)NC(=O)c1ccc(Cl)c(Cl)c1` was tested, and the AC50 was “inactive”.
`Cc1ccc(-n2nnnc2SCC(=O)NNC(=O)c2ccco2)c(C)c1` was tested, and the AC50 was “inactive”.
With `Cc1cccc(CNc2cc(-c3cccc(NS(C)(=O)=O)c3)ncn2)c1` the AC50 was “inactive”.
With `CCN(CCCc1ccccc1)CCCc1ccccc1` the AC50 was 1000 nM (active).
`Cc1ccc(-n2c(C)nnc2SCC(=O)N2CCc3ccccc3C2)cc1C` was tested, and the AC50 was “inactive”.
Compound `C/C(C[n+]1ccccc1)=N\N=C(N)N` has an activity, negative = inhibition of 6.81% [at 11.4 µM].
In the case of `Cc1cc2nc(-c3ccc(SCC(=O)N4CCc5ccccc54)nc3)[nH]c2cc1C`, the AC50 is reported as “inactive”.
For `Cc1ccc2nc(Nc3nc(-c4ccccc4)cc(=O)[nH]3)nc(C)c2c1`, the AC50 was “inactive”.
For `Cc1cccc(NC(=S)N2CCC(N(C)CC3CCCO3)CC2)c1C` (stereo unspecified), the AC50 was “inactive”.
`NC1=NC2(CCCCC2)N=C(Nc2ccc(F)cc2F)N1` was tested, and the AC50 was 12600 nM (active).
In the case of `COc1cccc(-c2ccc3ncnc(Nc4ccccc4)c3c2)c1`, the AC50 is reported as “inactive”.
`S=C(S)NCCCn1ccnc1` was tested, and the AC50 was 794 nM (active).
With `CC(=O)Nc1cccc(N2C(=O)CCC2=O)c1` the AC50 was “inactive”.
`CCCCN1CSC(=S)N(Cc2ccccc2)C1` was tested, and the AC50 was 3980 nM (active).
In the case of `CCN(CC)C(=O)c1sc2[nH]c(=S)n(-c3ccccc3)c(=O)c2c1C`, the AC50 is reported as “inactive”.
In the case of `COc1cccc(NC(=O)CSc2nc3ccccc3cc2Cc2ccccc2)c1`, the AC50 is reported as “inactive”.
`COc1ncc2nc(-c3cn(C)c4ccccc34)c(=O)n(Cc3ccc(F)cc3)c2n1` was tested, and the AC50 was “inactive”.
In the case of `C=C[C@@]1(C)CC(=O)[C@@]2(O)[C@@]3(C)[C@@H](O)CCC(C)(C)[C@@H]3[C@H](OC(=O)CCN(C)C)[C@H](OC(C)=O)[C@@]2(C)O1`, the AC50 is reported as “inactive”.
`c1ccc([C@H](CCN2CCCC2)c2ccccn2)cc1` was tested, and the activity, negative = inhibition was 12% [at 11.4 µM].
In the case of `CCCCSc1nnc(-c2ccc(C)cc2)n1C`, the AC50 is reported as “inactive”.
With `CCCCCOc1ccc(NC(=O)C(=O)NCCC2=CCCCC2)cc1` the AC50 was “inactive”.
For `CCS(=O)(=O)N1CCC(C(=O)NCc2ccco2)CC1`, the AC50 was “inactive”.
With `C=C(C)[C@H]1CC=C(C)/C(=N/NC(=O)CNc2ccccc2OC)C1` the AC50 was “inactive”.
In the case of `COc1ccccc1C(=O)N1CCN(c2ccccn2)CC1`, the AC50 is reported as “inactive”.
In the case of `Cc1ccc(C(=O)N2CCN(c3cc(=O)[nH]nc3-c3ccccc3)CC2)cc1`, the AC50 is reported as “inactive”.
`CC(C)(C)NC[C@@H](O)c1ccc(O)c(CO)n1` was tested, and the activity, negative = inhibition was -1.17% [at 11.4 µM].
In the case of `O=c1c2ccccc2sc2c(CO)ccc(NCCN3CCCCC3)c12`, the AC50 is reported as 1260 nM (active).
`COc1cc(CNn2nnnc2N)ccc1OCc1c(Cl)cccc1Cl` was tested, and the AC50 was “inactive”.
`COc1cccc(Nc2ncc3nc(-c4ccc(Cl)cc4)c(=O)n(CCC#N)c3n2)c1` was tested, and the AC50 was “inactive”.
In the case of `O=C(NNC(=O)c1ccccc1)C(=O)N1CCCCC1`, the AC50 is reported as “inactive”.
`CC(C)(C)NC[C@H](O)COc1cccc2c1CCC(=O)N2` was tested, and the AC50 was “inactive”.
For `O=C1C(Cc2ccccc2)NC(=S)N1c1ccccc1` (stereo unspecified), the AC50 was “inactive”.
In the case of `CN(C)CCCN1c2ccccc2Sc2cnccc21`, the AC50 is reported as 1580 nM (active).
`COc1cc(N)c(Cl)cc1C(=O)OCCCN1CCCCC1` was tested, and the AC50 was 126 nM (active).
With `CC(=O)N1CCN(c2ccc(NC(=O)c3ccc(C)cc3)cc2)CC1` the AC50 was “inactive”.
In the case of `O=C(Nc1ccc2c(c1)nc1n2CCN(C2CCCCC2)C1)NC1CCCCC1`, the AC50 is reported as 12600 nM (active).
With `CCOC(=O)CSc1nnc(CSc2nc3sc4c(c3c(=O)[nH]2)CCCC4)n1-c1ccccc1` the AC50 was “inactive”.
